SMN2 splice up = qHTS Assay for Enhancers of SMN2 Splice Variant Expression | HEK293 SMN2-luciferase splicing reporter, luminescence, 30-36 h | Potency, µM (top dose mostly 46.1 µM), hits mostly activators | 2.8% of 210,000 active; also: nearly all actives have a fitted effect of over 55% in size
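HEK293 cells carry an SMN2 minigene-luciferase reporter in which exon 7 inclusion puts luciferase in frame. Cells were seeded at 2000 cells/well, attached for 10-12 hours, then exposed to compounds for 30-36 hours at 37C before ONE-Glo luminescence.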
NPC1 promoter act = qHTS Assay for NPC1 Promoter Activators. Potency, µM (doses to about 9.22 µM), hits mostly activators. Huh7 NPC1 promoter luciferase reporter, 24 h. AID 485313, 2010. 2.4% of 320,000 active; also: nearly all actives have a fitted effect of over 60% in size
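Huh7 reporter cells (NPC1 promoter driving luciferase) are dosed with compound for 24 h at 37 °C, 5% CO2; luciferase detection reagent is then added and luminescence measured after 10 min at ambient temperature.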
Rab9 prom act = qHTS Assay for Rab9 Promoter Activators; Huh7 Rab9 promoter-luciferase reporter, luminescence, 24 h; Potency, µM (top dose mostly 9.22 µM), hits mostly activators; 2.8% of 320,000 active; AID 485297, 2010; also: nearly all actives have a fitted effect of over 60% in size
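Steps: seed 1500 Huh7 Rab9-luc cells per well, rest 2 h at 37 °C; add compound in DMSO; incubate 24 h; add luciferase reagent, 10 min ambient; read luminescence.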
KinaseGlo FLuc = Counterscreen for Luciferase (Kinase-Glo TM) Inhibition; 0.28% of 200,000 active; Potency, µM (top dose mostly 38.3 µM), hits mostly inhibitors; Kinase-Glo luciferase, ATP luminescence, 8 min; also: nearly all actives have a fitted effect of over 60% in size
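Compound is pinned into ATP-containing buffer (10 uM ATP, imidazole pH 7.2, 7 mM MgCl2). Kinase-Glo luciferase reagent is then added. Light output is recorded following an 8-min room-temperature incubation.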
ELG1 genotoxic = qHTS screen for small molecules that induce genotoxicity in human embryonic kidney (HEK293T) cells expressing luciferase-tagged ELG1. 1.3% of 330,000 active. AID 504466, 2011. HEK293T ELG1-luciferase reporter, luminescence, 16 h. Potency, µM (doses to about 46 µM), hits mostly activators; also: nearly all actives have a fitted effect of over 60% in size
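After overnight (16 hr) compound treatment at 37 °C, ELG1-luciferase HEK293T cells were lysed with ONE-Glo; luminescence quantified 30 min later at room temperature.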
FLuc counter = qHTS profiling assay for firefly luciferase inhibitor/activator using purifed enzyme and Km concentrations of substrates (counterscreen for miR-21 project); Luciferin 4-monooxygenase (Photinus pyralis), P08659; purified FLuc, Km substrates, luminescence inhibition; Potency, µM (doses to about 57.5 µM), most hits filed as inhibitors; 6.9% of 360,000 active; AID 588342, 2011; also: nearly all actives have a fitted effect of over 55% in size
Target sequence (P08659 whole entry, looked up): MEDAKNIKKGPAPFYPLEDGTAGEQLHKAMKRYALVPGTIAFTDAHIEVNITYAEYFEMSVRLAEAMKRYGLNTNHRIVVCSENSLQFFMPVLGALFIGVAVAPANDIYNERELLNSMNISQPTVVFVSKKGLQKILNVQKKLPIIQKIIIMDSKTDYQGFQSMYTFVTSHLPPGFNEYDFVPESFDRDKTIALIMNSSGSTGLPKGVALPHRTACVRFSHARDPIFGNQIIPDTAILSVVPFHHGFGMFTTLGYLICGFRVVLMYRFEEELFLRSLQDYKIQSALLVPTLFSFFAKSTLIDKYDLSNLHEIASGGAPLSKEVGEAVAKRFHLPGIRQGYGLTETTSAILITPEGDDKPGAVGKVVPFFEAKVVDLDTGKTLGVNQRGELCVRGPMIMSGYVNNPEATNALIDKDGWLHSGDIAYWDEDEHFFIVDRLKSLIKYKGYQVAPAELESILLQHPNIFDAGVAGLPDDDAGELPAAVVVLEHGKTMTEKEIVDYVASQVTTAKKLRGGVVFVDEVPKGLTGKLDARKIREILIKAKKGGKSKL
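Biochemical qHTS of compounds, final roughly 60 µM downward over six points, against 10 nM purified firefly luciferase using Km concentrations of substrates (10 uM D-luciferin, 10 uM ATP) in Tris acetate pH 7.5 buffer; luminescence output.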
Each line names hits and unclear results; the compound was inactive in the other large screens. The list is not random: actives were taken first. Their share in the collection is about 7.5%. Calls follow the shape of the dose curve; as a rule, active = well fitted curve in the direction sought with a large enough effect; inconclusive = small, poorly fitted or top-dose-only effect, or another doubt; inactive = no such curve, though single readings can be large; an effect the other way counts as inactive or inconclusive.

O=C(C1CCN(S(=O)(=O)c2ccc(Br)s2)CC1)N1CCCCC1	none (no result: SMN2 splice up, KinaseGlo FLuc)
O=c1[nH]c(/C=C/c2cccc3ccccc23)nc2ccccc12	Rab9 prom act inconclusive
COc1cccc(N2CCN(C(=O)c3cnn(-c4ccccc4Cl)c3C3CCN(C(=O)OC(C)(C)C)CC3)CC2)c1	none (no result: SMN2 splice up, NPC1 promoter act, Rab9 prom act, KinaseGlo FLuc, ELG1 genotoxic)
O=C(O)c1cccc2c(/C=N/Nc3ccccn3)c[nH]c12	NPC1 promoter act inconclusive, Rab9 prom act 2.82µM, FLuc counter 8.49µM (no result: SMN2 splice up, KinaseGlo FLuc)
CCOc1ccc(NC(=O)CN(C)S(=O)(=O)c2ccc3[nH]c4c(c3c2)CCCC4)cc1	none (no result: SMN2 splice up, NPC1 promoter act, Rab9 prom act, KinaseGlo FLuc, ELG1 genotoxic)
CC(C)Oc1ccc(Nc2ncnc3ccccc23)cc1	SMN2 splice up 13µM, NPC1 promoter act 3.5µM, Rab9 prom act 3.2µM, ELG1 genotoxic inconclusive, FLuc counter 17µM
COc1cccc(/C=N/NC(=O)c2ccoc2C)c1O	ELG1 genotoxic 20.6µM, FLuc counter 8.49µM (no result: SMN2 splice up, KinaseGlo FLuc)
CCOC(=O)c1ccccc1NC(=O)c1cc2ccccc2o1	Rab9 prom act inconclusive, FLuc counter inconclusive (no result: SMN2 splice up, KinaseGlo FLuc)
COc1cc(NC(=O)c2ccccc2)c(OC)cc1NC(=O)CN1C(=O)NC2(CCCCC2)C1=O	none (no result: SMN2 splice up, KinaseGlo FLuc)
N=C1/C(=C\c2ccc(OC(=O)c3ccccc3)cc2)C(=O)N=C2SC(N3CCOCC3)=NN12	FLuc counter inconclusive (no result: SMN2 splice up, KinaseGlo FLuc)
COCCNc1c(-c2cc3ccc(C)c(C)c3[nH]c2=O)nc2ccccn12	NPC1 promoter act 2.5µM, Rab9 prom act 0.71µM, ELG1 genotoxic inconclusive, FLuc counter 3.4µM (no result: SMN2 splice up)
CCOC(=O)CNC(=O)N(CCOC)CC1CCCN(C2Cc3ccccc3C2)C1 (stereo not drawn)	none (no result: SMN2 splice up, KinaseGlo FLuc)
O=C(Nc1ccc2c(c1)OCO2)C1CCCN1C(=O)Nc1cccc(F)c1 (stereo not drawn)	none
COc1cc2ccccc2cc1C(=O)Nc1cccc(-c2nc3cc(C)c(C)cc3o2)c1C	FLuc counter inconclusive (no result: NPC1 promoter act, Rab9 prom act, KinaseGlo FLuc, ELG1 genotoxic)
CCOC(=O)N/N=C\c1ccc(OC(=O)c2ccc3c(c2)OCO3)cc1	FLuc counter 15.1µM
O=C(CSc1n[nH]c(-c2ccccc2Cl)n1)N1CCN(c2ccccc2)CC1	none (no result: SMN2 splice up, NPC1 promoter act, Rab9 prom act, KinaseGlo FLuc, ELG1 genotoxic)
COc1ccccc1/C=C1\Cc2ccccc2C1=O	ELG1 genotoxic inconclusive, FLuc counter 11µM (no result: SMN2 splice up, KinaseGlo FLuc)
Nc1ccc2nc(-c3ccc(Cl)cc3)[nH]c2c1	SMN2 splice up inconclusive, NPC1 promoter act inconclusive, Rab9 prom act inconclusive, KinaseGlo FLuc inconclusive, ELG1 genotoxic 16µM, FLuc counter 1.9µM
O=C(N/N=C/c1ccc(Br)s1)c1ccccn1	SMN2 splice up 3.5µM, NPC1 promoter act 2.8µM, Rab9 prom act 1.4µM, KinaseGlo FLuc inconclusive, ELG1 genotoxic 9.2µM, FLuc counter 4.8µM
O=C(/C=C\NCC(=O)c1ccccc1)c1ccc2ccccc2c1	FLuc counter 27µM (no result: SMN2 splice up, KinaseGlo FLuc)
CCC(=O)Nc1cc(NC(=O)CSc2ncc(-c3ccc(F)cc3)n2Cc2ccco2)ccc1C	NPC1 promoter act 2.8µM, Rab9 prom act inconclusive, ELG1 genotoxic 18µM, FLuc counter 12µM
O=C(Nc1cc(Cl)ccc1N1CCOCC1)c1ccc2c(c1)OCCO2	FLuc counter inconclusive
O=C(CN1CCN(c2ccc(F)cc2)CC1)c1ccc(O)cc1O	none (no result: SMN2 splice up, KinaseGlo FLuc)
O=c1oc(-c2cccc(S(=O)(=O)N3CCOCC3)c2)nc2ccccc12	none
COc1ccc(-c2noc(CN(C(=O)COc3cc(C)c(Br)c(C)c3)C(C)C)n2)cc1	none (no result: NPC1 promoter act, Rab9 prom act, KinaseGlo FLuc, ELG1 genotoxic)
Cc1ccccc1C(=O)Nc1cccc(NC(=O)c2ccc(-c3ccc(Br)cc3)o2)c1	FLuc counter 4.8µM
Cc1ccc(-c2nc3cc(C(C)C)ccc3o2)cc1NC(=O)c1cccs1	FLuc counter 1.9µM (no result: NPC1 promoter act, Rab9 prom act, KinaseGlo FLuc, ELG1 genotoxic)
O=C(CSc1nc2ccccc2o1)NCc1ccc2c(c1)OCO2	SMN2 splice up inconclusive, ELG1 genotoxic 21µM, FLuc counter inconclusive
O=C(O)C(CCCCNS(=O)(=O)c1ccc(F)cc1)NS(=O)(=O)c1ccc(F)cc1 (stereo not drawn)	none (no result: SMN2 splice up, KinaseGlo FLuc)
COc1cccc(/C=N/NC(=O)C(=O)N/N=C/c2cccc(OC)c2O)c1O	none
COc1ccc(Cn2c(C3CC3)nc3ccc(NC(=O)C4CC4)cc3c2=O)cc1	SMN2 splice up 11µM, NPC1 promoter act 1.4µM, Rab9 prom act 1.6µM, ELG1 genotoxic 2.6µM, FLuc counter 4.3µM
CC(NC(=O)COC(=O)c1ccc(N(C)C)cc1)c1ccccc1 (stereo not drawn)	none

Source: PubChem BioAssay
